Measured values reported in the supplement of paper PMC11732987, “Enantioselective OTUD7B fragment discovery through chemoproteomics screening and high-throughput optimisation” (Communications Chemistry, 2025).

Tests used:
Test in all cases: log2 ratio of Biotin-Ahx-Ub-VS probe labelling (compound/DMSO); higher = less target engagement, active = hit call of the paper (q ≤ 0.05, log2 ratio ≤ -1)
Details in all cases: treatment time: 3 h
[1] = compound: CCC1N(CCc2sccc12)C(=O)CCl
Procedure, shortened: (§1)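 HEK293T lysate (495 µg per sample, in Tris/CHAPS/IGEPAL buffer with protease inhibitors) was exposed in triplicate to compound at 50 or 200 µM, or to DMSO, for 3 h, then to Biotin-Ahx-Ub-VS (0.5 µM final) for 1 h. The labelled DUBs were enriched on NeutrAvidin, digested with LysC and trypsin, and analysed by diaPASEF LC-MS/MS. Average base-two log ratios of compound over DMSO came from median-normalised label-free quantities by unpaired t-test. Only proteins with at least 2 unique peptides were used.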

[2] = compound: CN1c2ccccc2C(CS1(=O)=O)NC(=O)CCl
Procedure, shortened: as §1

[3] = compound: Cl.ClCC(=O)N1CCc2ncncc2C1
Procedure, shortened: as §1

[4] = compound: Cl.Cn1ncc2C(CCCc12)NC(=O)CCl
Procedure, shortened: as §1

[5] = compound: ClCC(=O)NC1CCOc2ccccc12
Procedure, shortened: as §1

[6] = compound: ClCC(=O)NC1CCCc2ccccc12
Procedure, shortened: (§2)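 These values are averaged ratios of compound to vehicle, tested by unpaired t-test. HEK293T lysate (495 µg per sample) was preincubated in triplicate with compound across a concentration series or vehicle for 3 h and then with Biotin-Ahx-Ub-VS at 0.5 µM final for 1 h. Deubiquitinases carrying the probe were NeutrAvidin-enriched, digested with LysC and trypsin, and measured by diaPASEF LC-MS/MS. Ratios are expressed as log2 from global-median-normalised Spectronaut label-free quantities, and only proteins with two or more unique peptides were included.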

[7] = compound: ClCC(=O)N[C@@H]1CCCc2ccccc12
Procedure, shortened: as §2

[8] = compound: ClCC(=O)N[C@H]1CCCc2ccccc12
Procedure, shortened: as §2

[9] = compound: CCC1N(CCc2cc(OC)c(Cl)cc12)C(=O)CCl
Procedure, shortened: as §1

[10] = compound: CCCC1N(CCc2cc(OC)c(OC)cc12)C(=O)CCl
Procedure, shortened: as §1

Measured: log2 ratio of Biotin-Ahx-Ub-VS probe labelling

USP5 (UniProt P45974)
UniProt P45974, sequence (P45974 whole entry): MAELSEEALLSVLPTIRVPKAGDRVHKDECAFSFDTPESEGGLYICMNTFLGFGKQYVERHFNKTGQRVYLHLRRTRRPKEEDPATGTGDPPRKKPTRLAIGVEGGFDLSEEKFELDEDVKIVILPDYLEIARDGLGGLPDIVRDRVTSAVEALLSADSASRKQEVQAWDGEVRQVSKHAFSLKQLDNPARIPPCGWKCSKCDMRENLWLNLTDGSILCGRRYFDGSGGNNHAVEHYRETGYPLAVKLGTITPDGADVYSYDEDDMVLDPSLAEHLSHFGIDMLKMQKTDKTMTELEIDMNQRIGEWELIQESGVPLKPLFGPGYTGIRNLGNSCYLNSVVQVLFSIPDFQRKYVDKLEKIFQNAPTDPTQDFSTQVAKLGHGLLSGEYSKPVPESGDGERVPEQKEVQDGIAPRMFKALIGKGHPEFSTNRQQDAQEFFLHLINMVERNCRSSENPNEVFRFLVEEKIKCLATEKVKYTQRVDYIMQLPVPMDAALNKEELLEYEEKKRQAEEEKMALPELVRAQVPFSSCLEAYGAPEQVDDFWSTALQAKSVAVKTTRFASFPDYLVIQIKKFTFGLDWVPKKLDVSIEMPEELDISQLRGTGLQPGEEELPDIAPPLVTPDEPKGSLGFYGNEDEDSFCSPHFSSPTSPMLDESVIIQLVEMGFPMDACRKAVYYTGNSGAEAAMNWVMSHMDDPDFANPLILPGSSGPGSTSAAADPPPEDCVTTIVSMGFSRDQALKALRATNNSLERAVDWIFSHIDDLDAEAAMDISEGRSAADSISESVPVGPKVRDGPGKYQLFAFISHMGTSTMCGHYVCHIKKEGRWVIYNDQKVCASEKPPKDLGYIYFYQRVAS
inactive: [1]; compound concentration: 50uM 0.107 | [1]; compound concentration: 200uM 0.165 | [2]; compound concentration: 50uM -0.0432 | [2]; compound concentration: 200uM -0.0749 | [3]; compound concentration: 50uM 0.179 | [3]; compound concentration: 200uM -0.233 | [4]; compound concentration: 50uM 0.122 | [4]; compound concentration: 200uM -0.00464 | [5]; compound concentration: 50uM 0.209 | [5]; compound concentration: 200uM 0.107 | [6]; compound concentration: 0.78uM -0.0702 | [6]; compound concentration: 1.56uM -0.0265 | [6]; compound concentration: 3.13uM -0.189 | [6]; compound concentration: 6.25uM -0.131 | [6]; compound concentration: 12.5uM -0.157 | [6]; compound concentration: 25uM -0.19 | [6]; compound concentration: 50uM -0.0861 | [6]; compound concentration: 100uM -0.067 | [6]; compound concentration: 200uM -0.0831 | [7]; compound concentration: 0.78uM -0.209 | [7]; compound concentration: 1.56uM -0.162 | [7]; compound concentration: 3.13uM -0.139 | [7]; compound concentration: 6.25uM -0.155 | [7]; compound concentration: 12.5uM -0.0604 | [7]; compound concentration: 25uM -0.131 | [7]; compound concentration: 50uM -0.159 | [7]; compound concentration: 100uM -0.0875 | [7]; compound concentration: 200uM -0.125 | [8]; compound concentration: 0.78uM -0.109 | [8]; compound concentration: 1.56uM -0.17 | [8]; compound concentration: 3.13uM -0.185 | [8]; compound concentration: 6.25uM -0.0549 | [8]; compound concentration: 12.5uM -0.103 | [8]; compound concentration: 25uM -0.119 | [8]; compound concentration: 50uM -0.0192 | [8]; compound concentration: 100uM -0.093 | [8]; compound concentration: 200uM -0.184 | [9]; compound concentration: 50uM 0.0912 | [9]; compound concentration: 200uM -0.014 | [10]; compound concentration: 50uM -0.158 | [10]; compound concentration: 200uM -0.268

USP16 (UniProt Q9Y5T5)
UniProt Q9Y5T5, sequence (Q9Y5T5 whole entry, looked up): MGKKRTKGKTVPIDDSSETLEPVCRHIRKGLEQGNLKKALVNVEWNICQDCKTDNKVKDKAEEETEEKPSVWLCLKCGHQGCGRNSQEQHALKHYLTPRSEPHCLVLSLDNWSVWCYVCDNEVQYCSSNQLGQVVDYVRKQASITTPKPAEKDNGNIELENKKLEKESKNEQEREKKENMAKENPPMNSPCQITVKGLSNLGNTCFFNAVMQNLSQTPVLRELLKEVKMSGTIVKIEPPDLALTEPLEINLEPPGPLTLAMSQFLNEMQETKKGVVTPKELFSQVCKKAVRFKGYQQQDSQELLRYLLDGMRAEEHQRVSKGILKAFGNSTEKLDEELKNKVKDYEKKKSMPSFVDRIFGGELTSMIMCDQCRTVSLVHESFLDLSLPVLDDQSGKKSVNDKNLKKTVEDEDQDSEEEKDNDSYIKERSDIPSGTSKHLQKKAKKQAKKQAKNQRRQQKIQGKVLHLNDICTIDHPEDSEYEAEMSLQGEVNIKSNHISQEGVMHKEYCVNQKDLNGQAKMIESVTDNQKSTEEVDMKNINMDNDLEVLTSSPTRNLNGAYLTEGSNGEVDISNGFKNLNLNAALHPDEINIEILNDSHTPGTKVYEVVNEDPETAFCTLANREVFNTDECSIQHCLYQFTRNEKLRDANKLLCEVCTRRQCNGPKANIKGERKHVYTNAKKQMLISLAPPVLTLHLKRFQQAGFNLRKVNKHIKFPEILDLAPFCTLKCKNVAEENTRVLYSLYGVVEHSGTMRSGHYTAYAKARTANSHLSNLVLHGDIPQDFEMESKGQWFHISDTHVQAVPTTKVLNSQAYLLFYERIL
inactive: [1]; compound concentration: 50uM -0.0823 | [1]; compound concentration: 200uM -0.556 | [2]; compound concentration: 50uM -0.113 | [2]; compound concentration: 200uM -0.275 | [3]; compound concentration: 50uM 0.0401 | [3]; compound concentration: 200uM -0.748 | [4]; compound concentration: 50uM -0.209 | [4]; compound concentration: 200uM -0.00919 | [5]; compound concentration: 50uM -0.0288 | [5]; compound concentration: 200uM -0.558 | [6]; compound concentration: 0.78uM -0.182 | [6]; compound concentration: 1.56uM -0.165 | [6]; compound concentration: 3.13uM -0.0224 | [6]; compound concentration: 6.25uM -0.111 | [6]; compound concentration: 12.5uM -0.299 | [6]; compound concentration: 25uM -0.0714 | [6]; compound concentration: 50uM -0.0894 | [6]; compound concentration: 100uM -0.233 | [6]; compound concentration: 200uM -0.491 | [7]; compound concentration: 0.78uM -0.0997 | [7]; compound concentration: 1.56uM -0.0515 | [7]; compound concentration: 3.13uM -0.248 | [7]; compound concentration: 6.25uM -0.0769 | [7]; compound concentration: 12.5uM -0.00208 | [7]; compound concentration: 25uM -0.0915 | [7]; compound concentration: 50uM -0.387 | [7]; compound concentration: 100uM -0.167 | [7]; compound concentration: 200uM -0.479 | [8]; compound concentration: 0.78uM -0.177 | [8]; compound concentration: 1.56uM -0.318 | [8]; compound concentration: 3.13uM 0.0709 | [8]; compound concentration: 6.25uM -0.00683 | [8]; compound concentration: 12.5uM -0.0549 | [8]; compound concentration: 25uM 0.0133 | [8]; compound concentration: 50uM 0.0578 | [8]; compound concentration: 100uM -0.181 | [8]; compound concentration: 200uM -0.253 | [9]; compound concentration: 50uM -0.285 | [9]; compound concentration: 200uM -0.652 | [10]; compound concentration: 50uM -0.265 | [10]; compound concentration: 200uM -0.972
